From PubChem BioAssay AID1159580 (chemical genetic matrix, 2015)
Screen size: about 5,500 compounds; about 2,000 (36%) were called active. Inconclusive results (about 18%) are left out. Cut-off read from the data, not from the text of the source: active = normalized growth mostly below about 0.91 (no sharp cut-off); inconclusive = no clear call, values can overlap the other calls; inactive = mostly above about 0.92. This is one part of the list.

Assay: chemical genetic growth profiling, strain panel (AID 1159580);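 note: tested at 20 µM; growth read once vehicle control cultures reached saturation at 30 °C; 1 = growth at the plate median or of vehicle wells; lower values mean less growth of the strain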
Conditions: growth OD

Measured: normalized growth

O=C(/C=C(\O)c1ccccc1)c1ccccc1O
active: S. cerevisiae deletion strains, locus YJL187C, strain SWE1 (second series), stronger effect = lower value 0.456 | S. cerevisiae deletion strains, locus YJL187C, strain SWE1, stronger effect = lower value 0.785 | S. cerevisiae deletion strains, locus YKL009W, strain mrt4, stronger effect = lower value 0.78 | S. cerevisiae deletion strains, locus YKL160W, strain elf1, stronger effect = lower value 0.823 | S. cerevisiae deletion strains, locus YKL190W, strain CNB1, stronger effect = lower value 0.902 | S. cerevisiae deletion strains, locus YKR001C, strain vps1, stronger effect = lower value 0.73 | S. cerevisiae deletion strains, locus YKR026C, strain gcn3, stronger effect = lower value 0.895 | S. cerevisiae deletion strains, locus YKR091W, strain srl3, stronger effect = lower value 0.904 | S. cerevisiae deletion strains, locus YLL001W, strain dnm1, stronger effect = lower value 0.769 | S. cerevisiae deletion strains, locus YLL026W, stronger effect = lower value 0.864 | S. cerevisiae deletion strains, locus YLL041C, strain sdh2, stronger effect = lower value 0.869 | S. cerevisiae deletion strains, locus YLR027C, strain aat2, stronger effect = lower value 0.685 | S. cerevisiae deletion strains, locus YLR039C, strain RIC1, stronger effect = lower value 0.137 | S. cerevisiae deletion strains, locus YLR058C, strain SHM2, stronger effect = lower value 0.442 | S. cerevisiae deletion strains, locus YLR221C, strain rsa3, stronger effect = lower value 0.601 | S. cerevisiae deletion strains, locus YLR258W, strain gsy2, stronger effect = lower value 0.818 | S. cerevisiae deletion strains, locus YLR262C, strain YPT6 (second series), stronger effect = lower value 0.391 | S. cerevisiae deletion strains, locus YLR262C, strain YPT6, stronger effect = lower value 0.463 | S. cerevisiae deletion strains, locus YLR268W, strain sec22, stronger effect = lower value 0.836 | S. cerevisiae deletion strains, locus YLR320W, strain mms22, stronger effect = lower value 0.767 | S. cerevisiae deletion strains, locus YLR342W, strain FKS1, stronger effect = lower value 0.903 | S. cerevisiae deletion strains, locus YLR357W, strain rsc2, stronger effect = lower value 0.785 | S. cerevisiae deletion strains, locus YLR370C, strain arc18, stronger effect = lower value 0.864 | S. cerevisiae deletion strains, locus YLR371W, strain rom2, stronger effect = lower value 0.801 | S. cerevisiae deletion strains, locus YLR418C, strain cdc73, stronger effect = lower value 0.64 | S. cerevisiae deletion strains, locus YML016C, strain PPZ1, stronger effect = lower value 0.633 | S. cerevisiae deletion strains, locus YML032C, strain rad52, stronger effect = lower value 0.453 | S. cerevisiae deletion strains, locus YML120C, strain ndi1, stronger effect = lower value 0.589 | S. cerevisiae deletion strains, locus YML124C, strain tub3, stronger effect = lower value 0.901 | S. cerevisiae deletion strains, locus YMR058W, strain fet3, stronger effect = lower value 0.21 | S. cerevisiae deletion strains, locus YMR129W, stronger effect = lower value 0.847 | S. cerevisiae deletion strains, locus YMR205C, strain PFK2, stronger effect = lower value 0.613 | S. cerevisiae deletion strains, locus YMR223W, strain ubp8, stronger effect = lower value 0.826 | S. cerevisiae deletion strains, locus YMR231W, strain pep5, stronger effect = lower value 0.083 | S. cerevisiae deletion strains, locus YMR307W, strain GAS1, stronger effect = lower value 0.523 | S. cerevisiae deletion strains, locus YNL071W, strain lat1, stronger effect = lower value 0.581 | S. cerevisiae deletion strains, locus YNL153C, strain GIM3, stronger effect = lower value 0.582 | S. cerevisiae deletion strains, locus YNL209W, strain ssb2, stronger effect = lower value 0.648 | S. cerevisiae deletion strains, locus YNL233W, strain BNI4, stronger effect = lower value 0.707 | S. cerevisiae deletion strains, locus YNL322C, strain KRE1 (second series), stronger effect = lower value 0.789 | S. cerevisiae deletion strains, locus YNR049C, strain mso1, stronger effect = lower value 0.892 | S. cerevisiae deletion strains, locus YNR052C, strain pop2, stronger effect = lower value 0.556 | S. cerevisiae deletion strains, locus YOL147C, strain pex11, stronger effect = lower value 0.531 | S. cerevisiae deletion strains, locus YOR001W, strain rrp6, stronger effect = lower value 0.733 | S. cerevisiae deletion strains, locus YOR069W, strain VPS5, stronger effect = lower value 0.719 | S. cerevisiae deletion strains, locus YOR070C, strain gyp1, stronger effect = lower value 0.921 | S. cerevisiae deletion strains, locus YOR083W, strain WHI5, stronger effect = lower value 0.745 | S. cerevisiae deletion strains, locus YOR106W, strain vam3, stronger effect = lower value 0.0896 | S. cerevisiae deletion strains, locus YOR144C, strain elg1, stronger effect = lower value 0.724 | S. cerevisiae deletion strains, locus YOR184W, strain ser1, stronger effect = lower value 0.703 | S. cerevisiae deletion strains, locus YOR265W, strain rbl2, stronger effect = lower value 0.849 | S. cerevisiae deletion strains, locus YOR270C, strain vph1, stronger effect = lower value 0.607 | S. cerevisiae deletion strains, locus YOR290C, strain snf2, stronger effect = lower value 0.676 | S. cerevisiae deletion strains, locus YPL051W, strain arl3, stronger effect = lower value 0.568 | S. cerevisiae deletion strains, locus YPL078C, strain atp4, stronger effect = lower value 0.795 | S. cerevisiae deletion strains, locus YPL240C, strain hsp82, stronger effect = lower value 0.78 | S. cerevisiae deletion strains, locus YPL241C, strain CIN2, stronger effect = lower value 0.928 | S. cerevisiae deletion strains, locus YPR163C, strain tif3, stronger effect = lower value 0.755 | S. cerevisiae deletion strains, locus YPR167C, strain met16, stronger effect = lower value 0.852 | S. cerevisiae deletion strains, strain wtn01, stronger effect = lower value 0.843 | S. cerevisiae strains, strain wild type, stronger effect = lower value 0.545
inactive: S. cerevisiae deletion strains, locus YKL068W, stronger effect = lower value 0.969 | S. cerevisiae deletion strains, locus YKL085W, strain MDH1 (second series), stronger effect = lower value 0.963 | S. cerevisiae deletion strains, locus YKL085W, strain MDH1, stronger effect = lower value 0.963 | S. cerevisiae deletion strains, locus YLR102C, strain apc9, stronger effect = lower value 0.997 | S. cerevisiae deletion strains, locus YLR342W, strain FKS1 (second series), stronger effect = lower value 0.849 | S. cerevisiae deletion strains, locus YLR384C, strain iki3, stronger effect = lower value 0.92 | S. cerevisiae deletion strains, locus YMR078C, strain ctf18, stronger effect = lower value 0.948 | S. cerevisiae deletion strains, locus YMR125W, strain sto1, stronger effect = lower value 0.991 | S. cerevisiae deletion strains, locus YNL067W, strain RPL9B, stronger effect = lower value 0.929 | S. cerevisiae deletion strains, locus YNL128W, strain TEP1, stronger effect = lower value 0.855 | S. cerevisiae deletion strains, locus YNL248C, strain rpa49, stronger effect = lower value 0.91 | S. cerevisiae deletion strains, locus YNL250W, strain rad50, stronger effect = lower value 0.97 | S. cerevisiae deletion strains, locus YNL271C, strain bni1, stronger effect = lower value 0.951 | S. cerevisiae deletion strains, locus YNL298W, strain CLA4, stronger effect = lower value 0.926 | S. cerevisiae deletion strains, locus YNL307C, strain MCK1, stronger effect = lower value 0.928 | S. cerevisiae deletion strains, locus YOL012C, strain htz1 0.3 | S. cerevisiae deletion strains, locus YOR061W, strain CKA2, stronger effect = lower value 0.93 | S. cerevisiae deletion strains, locus YOR080W, strain dia2, stronger effect = lower value 0.929 | S. cerevisiae deletion strains, locus YOR136W, strain idh2, stronger effect = lower value 0.939 | S. cerevisiae deletion strains, locus YOR316C, strain cot1, stronger effect = lower value 0.941 | S. cerevisiae deletion strains, locus YPL106C, strain sse1, stronger effect = lower value 0.933 | S. cerevisiae deletion strains, locus YPR119W, strain clb2, stronger effect = lower value 0.951 | S. cerevisiae deletion strains, locus YPR141C, strain kar3, stronger effect = lower value 0.967
